The panel holds about 79,000 compounds, 15% with a hit somewhere; the sample as a whole holds those more often. Values without a mark were called inactive. Active and inactive are the calls of the source. Cut-off read from the data, not from the text of the source: active = growth inhibition above about 70%; inactive = the rest.
Key:
[1] = NCI Yeast Anticancer Drug Screen. Data for the rad52 strain (AID 147);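 note: 0% = growth of vehicle-treated control cultures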; conditions: S. cerevisiae rad52 mutant growth inhibition, stronger effect = higher value
Summary of the method: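 Screen used a yeast mutant impaired in DNA repair. After compound exposure, growth was measured. Values reflect inhibition compared with vehicle-treated cells.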

[2] = NCI Yeast Anticancer Drug Screen. Data for the wt1 strain (AID 149);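 note: 0% = growth of vehicle-treated wt1 cultures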; conditions: S. cerevisiae wt1 strain (SPY 50644) growth inhibition, stronger effect = higher value
Summary of the method: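 The wt1 strain was treated with compounds, and growth was compared with vehicle-treated cultures to give inhibition.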

[3] = NCI Yeast Anticancer Drug Screen. Data for the rad50EPP+ strain (AID 151);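 note: 0% = growth of vehicle-treated control cultures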; conditions: S. cerevisiae rad50 mutant strain, stronger effect = higher value
Summary of the method: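 Exposing the rad50EPP+ strain to each compound, growth was compared with vehicle-only cultures to give inhibition.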

[4] = NCI Yeast Anticancer Drug Screen. Data for the rad50 strain (AID 155);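 note: 0% = growth of vehicle-only cultures of the same strain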; conditions: S. cerevisiae rad50 strain growth inhibition, stronger effect = higher value
Summary of the method: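 Cells are treated with compound, grown, and their growth is then scored against vehicle-only cultures of the same repair-deficient yeast strain.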

[5] = NCI Yeast Anticancer Drug Screen. Data for the mec2-1 strain (AID 157); conditions: S. cerevisiae mec2-1 strain, stronger effect = higher value
Summary of the method: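 Readout is yeast growth inhibition, normalised to vehicle-treated controls, in the mec2-1 strain exposed to compound.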

[6] = NCI Yeast Anticancer Drug Screen. Data for the rad14 strain (AID 159);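 note: 0% = growth of vehicle-treated control cultures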; conditions: S. cerevisiae rad14 strain growth inhibition, stronger effect = higher value
Summary of the method: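 Readout: yeast growth inhibition, referenced to vehicle-only cultures. Strain bears a defined alteration in DNA damage repair.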

[7] = NCI Yeast Anticancer Drug Screen. Data for the sgs1 mgt1 strain (AID 161);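 note: 0% = growth of cultures given vehicle only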; conditions: S. cerevisiae sgs1 mgt1 strain, stronger effect = higher value
Summary of the method: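 Percent growth inhibition was derived by comparing compound-exposed mutant yeast with vehicle-exposed cultures. The strain carries alterations in DNA damage repair.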

[8] = NCI Yeast Anticancer Drug Screen. Data for the CLN2oe strain (AID 163);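 note: 0% = growth of vehicle-only control cultures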; conditions: S. cerevisiae CLN2oe strain, stronger effect = higher value
Summary of the method: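 Values reflect how much compound exposure reduced yeast growth, referenced to vehicle-exposed cells. Assay organism is a strain with a defined genetic change affecting cell-cycle control.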

[9] = NCI Yeast Anticancer Drug Screen. Data for the cln2 rad14 strain (AID 165);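 note: 0% = growth equal to vehicle treated cultures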; conditions: S. cerevisiae cln2 rad14 strain, stronger effect = higher value
Summary of the method: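 Relative to vehicle controls, growth inhibition of compound-treated cln2 rad14 yeast was recorded.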

[10] = NCI Yeast Anticancer Drug Screen. Data for the bub3 strain (AID 167); conditions: S. cerevisiae bub3 mutant strain, stronger effect = higher value
Summary of the method: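 Part of a panel of yeast mutants defective in DNA damage repair or cell cycle regulation. Each strain is grown with compound, and inhibition is calculated relative to solvent-treated cultures.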

[11] = NCI Yeast Anticancer Drug Screen. Data for the wt2 strain (AID 169);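 note: 0% = growth of vehicle-treated yeast cultures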; conditions: S. cerevisiae wt2 strain growth inhibition, stronger effect = higher value
Summary of the method: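 Values express reduction in yeast growth under compound treatment, referenced to vehicle-treated cells.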

[12] = NCI Yeast Anticancer Drug Screen. Data for the mlh1 strain (AID 171);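 note: 0% = growth of vehicle-treated control cultures of the same strain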; conditions: S. cerevisiae mlh1 strain growth inhibition, stronger effect = higher value
Summary of the method: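 Steps: expose the defined-mutant yeast strain to compound; expose a parallel culture to vehicle; measure growth; express compound effect as inhibition relative to the vehicle culture.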

[13] = NCI Yeast Anticancer Drug Screen. Data for the sgs1 strain (AID 173);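 note: 0% = growth of vehicle-only control cultures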; conditions: S. cerevisiae sgs1 mutant, stronger effect = higher value
Summary of the method: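 Treat defined-mutant yeast with compound; measure growth; calculate inhibition relative to vehicle-treated cells.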

[14] = NCI Yeast Anticancer Drug Screen. Data for the mlh1 rad18 strain (AID 175); conditions: S. cerevisiae mlh1 rad18 strain growth inhibition, stronger effect = higher value
Summary of the method: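 Test agents were incubated with a yeast strain of defined genotype (DNA damage repair defect). Inhibition of growth was derived by comparison with vehicle-exposed cultures.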

[15] = NCI Yeast Anticancer Drug Screen. Data for the rad18 strain (AID 177); conditions: S. cerevisiae rad18 mutant growth inhibition, stronger effect = higher value
Summary of the method: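 A genetically defined yeast mutant impaired in DNA damage repair was treated with test compounds, then its growth was measured against cultures receiving vehicle alone.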

[16] = at 5.0 µM (retest, dose inferred, filed as 0.5)
[17] = at 50.0 µM (retest, dose inferred, filed as 5.0)

Nc1ccc(CCl)cc1Cc1c(O)ccc2ccccc12
growth inhibition ([1]; at 1.2 µM): 0% | growth inhibition ([1]; at 3.7 µM): 3% | growth inhibition ([1]; at 11.0 µM): 9% | growth inhibition ([1]; at 33.0 µM): 19% | growth inhibition ([1]; at 100.0 µM): 36% | growth inhibition ([2]; at 1.2 µM): -1% | growth inhibition ([2]; at 3.7 µM): 6% | growth inhibition ([2]; at 11.0 µM): 12% | growth inhibition ([2]; at 33.0 µM): 19% | growth inhibition ([2]; at 100.0 µM): 30% | growth inhibition ([3]; at 1.2 µM): 8% | growth inhibition ([3]; at 3.7 µM): 15% | growth inhibition ([3]; at 11.0 µM): 40% | growth inhibition ([3]; at 33.0 µM): 61% | growth inhibition ([3]; at 100.0 µM): 74% (active) | growth inhibition ([4]; at 1.2 µM): 1% | growth inhibition ([4]; at 3.7 µM): 4% | growth inhibition [4, 16]: 6% | growth inhibition ([4]; at 11.0 µM): 8% | growth inhibition ([4]; at 33.0 µM): 13% | growth inhibition [4, 17]: 41% | growth inhibition ([4]; at 50.0 µM): 51.4% | growth inhibition ([4]; at 100.0 µM): 27% | growth inhibition ([5]; at 1.2 µM): 1% | growth inhibition ([5]; at 3.7 µM): 0% | growth inhibition [5, 16]: -6% | growth inhibition ([5]; at 11.0 µM): 6% | growth inhibition ([5]; at 33.0 µM): 13% | growth inhibition [5, 17]: 84% (active) | growth inhibition ([5]; at 50.0 µM): 37.2% | growth inhibition ([5]; at 100.0 µM): 33% | growth inhibition ([6]; at 1.2 µM): 1% | growth inhibition ([6]; at 3.7 µM): 3% | growth inhibition ([6]; at 11.0 µM): 8% | growth inhibition ([6]; at 33.0 µM): 16% | growth inhibition ([6]; at 100.0 µM): 29% | growth inhibition [7, 16]: 2% | growth inhibition [7, 17]: 64% | growth inhibition ([7]; at 50.0 µM): 70.3% (active) | growth inhibition ([8]; at 1.2 µM): -3% | growth inhibition ([8]; at 3.7 µM): -7% | growth inhibition ([8]; at 11.0 µM): 3% | growth inhibition ([8]; at 33.0 µM): -1% | growth inhibition ([8]; at 100.0 µM): 34% | growth inhibition [9, 16]: 6% | growth inhibition [9, 17]: 61% | growth inhibition ([9]; at 50.0 µM): 29.3% | growth inhibition ([10]; at 1.2 µM): -4% | growth inhibition ([10]; at 3.7 µM): -2% | growth inhibition [10, 16]: 3% | growth inhibition ([10]; at 11.0 µM): 0% | growth inhibition ([10]; at 33.0 µM): 1% | growth inhibition [10, 17]: 43% | growth inhibition ([10]; at 50.0 µM): 55% | growth inhibition ([10]; at 100.0 µM): 27% | growth inhibition ([11]; at 1.2 µM): 1% | growth inhibition ([11]; at 3.7 µM): 6% | growth inhibition ([11]; at 11.0 µM): 16% | growth inhibition ([11]; at 33.0 µM): 23% | growth inhibition ([11]; at 100.0 µM): 32% | growth inhibition ([12]; at 1.2 µM): 1% | growth inhibition ([12]; at 3.7 µM): 2% | growth inhibition ([12]; at 11.0 µM): 5% | growth inhibition ([12]; at 33.0 µM): 8% | growth inhibition ([12]; at 100.0 µM): 31% | growth inhibition ([13]; at 1.2 µM): 1% | growth inhibition ([13]; at 3.7 µM): 1% | growth inhibition ([13]; at 11.0 µM): 10% | growth inhibition ([13]; at 33.0 µM): 21% | growth inhibition ([13]; at 100.0 µM): 38% | growth inhibition [14, 16]: 0% | growth inhibition [14, 17]: 61% | growth inhibition ([14]; at 50.0 µM): 66.7%

C=C(CCCO)[C@@H]1CC[C@@](C)(O)[C@H]1C
growth inhibition ([1]; at 1.2 µM): -7% | growth inhibition ([1]; at 3.7 µM): -9% | growth inhibition ([1]; at 11.0 µM): -13% | growth inhibition ([1]; at 33.0 µM): -8% | growth inhibition ([1]; at 100.0 µM): -12% | growth inhibition ([2]; at 1.2 µM): -25% | growth inhibition ([2]; at 3.7 µM): -33% | growth inhibition ([2]; at 11.0 µM): -29% | growth inhibition ([2]; at 33.0 µM): -34% | growth inhibition ([2]; at 100.0 µM): -35% | growth inhibition ([3]; at 1.2 µM): -38% | growth inhibition ([3]; at 3.7 µM): -32% | growth inhibition ([3]; at 11.0 µM): -54% | growth inhibition ([3]; at 33.0 µM): -38% | growth inhibition ([3]; at 100.0 µM): -48% | growth inhibition ([4]; at 1.2 µM): -5% | growth inhibition ([4]; at 3.7 µM): -7% | growth inhibition [4, 16]: 38% | growth inhibition ([4]; at 11.0 µM): -16% | growth inhibition ([4]; at 33.0 µM): -17% | growth inhibition [4, 17]: 90% (active) | growth inhibition ([4]; at 50.0 µM): 49% | growth inhibition ([4]; at 100.0 µM): -33% | growth inhibition ([5]; at 1.2 µM): -53% | growth inhibition ([5]; at 3.7 µM): -39% | growth inhibition [5, 16]: 44% | growth inhibition ([5]; at 11.0 µM): -48% | growth inhibition ([5]; at 33.0 µM): -41% | growth inhibition [5, 17]: 93% (active) | growth inhibition ([5]; at 50.0 µM): 68.2% | growth inhibition ([5]; at 100.0 µM): -34% | growth inhibition ([6]; at 1.2 µM): -51% | growth inhibition ([6]; at 3.7 µM): -43% | growth inhibition ([6]; at 11.0 µM): -37% | growth inhibition ([6]; at 33.0 µM): -35% | growth inhibition ([6]; at 100.0 µM): -56% | growth inhibition [7, 16]: -1% | growth inhibition [7, 17]: -9% | growth inhibition ([7]; at 50.0 µM): 55.5% | growth inhibition ([8]; at 1.2 µM): -24% | growth inhibition ([8]; at 3.7 µM): -13% | growth inhibition ([8]; at 11.0 µM): -27% | growth inhibition ([8]; at 33.0 µM): -25% | growth inhibition ([8]; at 100.0 µM): -35% | growth inhibition [9, 16]: 46% | growth inhibition [9, 17]: 28% | growth inhibition ([9]; at 50.0 µM): 9.15% | growth inhibition ([10]; at 1.2 µM): -17% | growth inhibition ([10]; at 3.7 µM): -6% | growth inhibition [10, 16]: 18% | growth inhibition ([10]; at 11.0 µM): -12% | growth inhibition ([10]; at 33.0 µM): -9% | growth inhibition [10, 17]: -1% | growth inhibition ([10]; at 50.0 µM): 55.5% | growth inhibition ([10]; at 100.0 µM): -12% | growth inhibition ([11]; at 1.2 µM): -30% | growth inhibition ([11]; at 3.7 µM): -27% | growth inhibition ([11]; at 11.0 µM): -33% | growth inhibition ([11]; at 33.0 µM): -30% | growth inhibition ([11]; at 100.0 µM): -23% | growth inhibition ([12]; at 1.2 µM): -20% | growth inhibition ([12]; at 3.7 µM): -23% | growth inhibition ([12]; at 11.0 µM): -39% | growth inhibition ([12]; at 33.0 µM): -31% | growth inhibition ([12]; at 100.0 µM): -48% | growth inhibition ([13]; at 1.2 µM): -35% | growth inhibition ([13]; at 3.7 µM): -28% | growth inhibition ([13]; at 11.0 µM): -31% | growth inhibition ([13]; at 33.0 µM): -29% | growth inhibition ([13]; at 100.0 µM): -39% | growth inhibition [14, 16]: 36% | growth inhibition [14, 17]: 87% (active) | growth inhibition ([14]; at 50.0 µM): 43.3% | growth inhibition ([15]; at 1.2 µM): -38% | growth inhibition ([15]; at 3.7 µM): -38% | growth inhibition ([15]; at 11.0 µM): -45% | growth inhibition ([15]; at 33.0 µM): -46% | growth inhibition ([15]; at 100.0 µM): -66%

— PubChem BioAssay (NCI)
